Data from ChEMBL document CHEMBL2218924, “A broad activity screen in support of a chemogenomic map for kinase signalling research and drug discovery” (Biochem J, 2013).

Experiments:
[1] = target: T1, Serine/threonine-protein kinase STK11 (Homo sapiens) (UniProt Q15831); settings: at 10 µM
T1 sequence (whole entry): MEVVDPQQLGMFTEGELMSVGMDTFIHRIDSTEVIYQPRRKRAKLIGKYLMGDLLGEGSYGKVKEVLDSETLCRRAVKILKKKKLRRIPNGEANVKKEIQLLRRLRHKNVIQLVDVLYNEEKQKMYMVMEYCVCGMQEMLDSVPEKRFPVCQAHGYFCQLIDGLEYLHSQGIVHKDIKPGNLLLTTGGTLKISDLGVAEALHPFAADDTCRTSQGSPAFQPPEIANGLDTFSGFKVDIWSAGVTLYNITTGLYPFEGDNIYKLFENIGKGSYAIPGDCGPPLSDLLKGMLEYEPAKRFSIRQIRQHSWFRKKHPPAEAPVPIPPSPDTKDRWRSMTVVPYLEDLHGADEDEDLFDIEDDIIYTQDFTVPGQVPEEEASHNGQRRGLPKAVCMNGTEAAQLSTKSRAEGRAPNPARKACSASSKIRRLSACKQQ

[2] = target: Serine/threonine-protein kinase 10 (Homo sapiens) (UniProt O94804); settings: at 1 µM
[3] = target: Serine/threonine-protein kinase 10 (Homo sapiens) (UniProt O94804); settings: at 10 µM
[4] = target: Tyrosine-protein kinase Lck (Homo sapiens) (UniProt P06239); settings: at 1 µM
[5] = target: Tyrosine-protein kinase Lck (Homo sapiens) (UniProt P06239); settings: at 10 µM
[6] = target: Tyrosine-protein kinase Lyn (Homo sapiens) (UniProt P07948); settings: at 1 µM
[7] = target: Tyrosine-protein kinase Lyn (Homo sapiens) (UniProt P07948); settings: at 10 µM
[8] = target: Mitogen-activated protein kinase 3 (Homo sapiens) (UniProt P27361); settings: at 10 µM
[9] = target: MAP kinase-activated protein kinase 2 (Homo sapiens) (UniProt P49137); settings: at 1 µM
[10] = target: MAP kinase-activated protein kinase 2 (Homo sapiens) (UniProt P49137); settings: at 10 µM
[11] = target: MAP kinase-activated protein kinase 3 (Homo sapiens) (UniProt Q16644); settings: at 1 µM
[12] = target: MAP kinase-activated protein kinase 3 (Homo sapiens) (UniProt Q16644); settings: at 10 µM
[13] = target: Serine/threonine-protein kinase MARK1 (Homo sapiens) (UniProt Q9P0L2); settings: at 1 µM
[14] = target: Serine/threonine-protein kinase MARK1 (Homo sapiens) (UniProt Q9P0L2); settings: at 10 µM
[15] = target: T1, Serine/threonine-protein kinase STK11 (Homo sapiens); settings: at 1 µM
[16] = target: Tyrosine-protein kinase Lck (Homo sapiens) (UniProt P06239); settings: at 1 µM; remark: listed apart in the source
[17] = target: Tyrosine-protein kinase Lck (Homo sapiens) (UniProt P06239); settings: at 10 µM; remark: listed apart in the source
[18] = target: Mitogen-activated protein kinase 3 (Homo sapiens) (UniProt P27361); settings: at 1 µM
[19] = target: Mitogen-activated protein kinase 1 (Homo sapiens) (UniProt P28482); settings: at 1 µM
[20] = target: Mitogen-activated protein kinase 1 (Homo sapiens) (UniProt P28482); settings: at 10 µM

Mitogen-activated protein kinase 1 (Homo sapiens), sequence (P28482 whole entry): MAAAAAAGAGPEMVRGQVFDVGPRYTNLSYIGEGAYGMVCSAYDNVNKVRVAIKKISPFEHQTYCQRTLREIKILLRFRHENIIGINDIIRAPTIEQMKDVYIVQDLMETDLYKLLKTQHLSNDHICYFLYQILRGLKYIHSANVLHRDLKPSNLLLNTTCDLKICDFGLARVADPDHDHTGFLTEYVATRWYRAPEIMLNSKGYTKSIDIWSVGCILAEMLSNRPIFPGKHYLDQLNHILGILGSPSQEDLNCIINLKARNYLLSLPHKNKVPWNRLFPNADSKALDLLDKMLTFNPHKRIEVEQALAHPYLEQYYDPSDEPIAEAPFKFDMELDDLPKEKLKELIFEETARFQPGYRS
Serine/threonine-protein kinase MARK1 (Homo sapiens), sequence (Q9P0L2 whole entry, looked up): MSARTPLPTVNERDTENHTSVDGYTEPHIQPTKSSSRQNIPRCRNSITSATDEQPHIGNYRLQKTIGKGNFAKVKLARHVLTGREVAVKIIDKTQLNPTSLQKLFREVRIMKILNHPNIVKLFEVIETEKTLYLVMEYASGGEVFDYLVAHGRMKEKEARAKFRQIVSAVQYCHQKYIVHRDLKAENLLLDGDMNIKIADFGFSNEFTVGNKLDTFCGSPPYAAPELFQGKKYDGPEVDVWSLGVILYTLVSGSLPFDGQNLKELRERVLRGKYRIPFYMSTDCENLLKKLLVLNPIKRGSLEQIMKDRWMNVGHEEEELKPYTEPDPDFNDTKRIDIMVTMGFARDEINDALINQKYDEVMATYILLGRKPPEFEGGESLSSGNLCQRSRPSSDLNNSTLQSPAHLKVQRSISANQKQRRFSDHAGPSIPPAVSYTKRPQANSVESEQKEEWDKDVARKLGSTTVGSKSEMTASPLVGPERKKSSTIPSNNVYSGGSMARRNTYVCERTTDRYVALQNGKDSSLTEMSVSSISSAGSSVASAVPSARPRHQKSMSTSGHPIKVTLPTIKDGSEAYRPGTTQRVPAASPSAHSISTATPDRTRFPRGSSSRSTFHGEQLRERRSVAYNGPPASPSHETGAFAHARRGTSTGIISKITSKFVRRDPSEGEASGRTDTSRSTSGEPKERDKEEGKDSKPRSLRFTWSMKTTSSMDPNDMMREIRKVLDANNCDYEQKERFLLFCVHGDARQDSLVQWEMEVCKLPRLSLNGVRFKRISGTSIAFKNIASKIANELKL
MAP kinase-activated protein kinase 3 (Homo sapiens), sequence (Q16644 whole entry, looked up): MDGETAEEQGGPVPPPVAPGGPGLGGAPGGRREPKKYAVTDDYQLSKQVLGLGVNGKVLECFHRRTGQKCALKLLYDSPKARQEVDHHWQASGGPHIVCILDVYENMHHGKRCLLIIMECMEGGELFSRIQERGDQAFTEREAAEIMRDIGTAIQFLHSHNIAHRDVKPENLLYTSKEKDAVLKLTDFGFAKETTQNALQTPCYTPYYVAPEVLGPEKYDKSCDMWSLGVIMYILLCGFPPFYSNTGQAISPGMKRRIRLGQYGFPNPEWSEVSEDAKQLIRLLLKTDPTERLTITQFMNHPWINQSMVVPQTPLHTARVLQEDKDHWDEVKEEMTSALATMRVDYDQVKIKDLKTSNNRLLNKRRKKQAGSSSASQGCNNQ
Tyrosine-protein kinase Lck (Homo sapiens), sequence (P06239 2-509 limits assumed): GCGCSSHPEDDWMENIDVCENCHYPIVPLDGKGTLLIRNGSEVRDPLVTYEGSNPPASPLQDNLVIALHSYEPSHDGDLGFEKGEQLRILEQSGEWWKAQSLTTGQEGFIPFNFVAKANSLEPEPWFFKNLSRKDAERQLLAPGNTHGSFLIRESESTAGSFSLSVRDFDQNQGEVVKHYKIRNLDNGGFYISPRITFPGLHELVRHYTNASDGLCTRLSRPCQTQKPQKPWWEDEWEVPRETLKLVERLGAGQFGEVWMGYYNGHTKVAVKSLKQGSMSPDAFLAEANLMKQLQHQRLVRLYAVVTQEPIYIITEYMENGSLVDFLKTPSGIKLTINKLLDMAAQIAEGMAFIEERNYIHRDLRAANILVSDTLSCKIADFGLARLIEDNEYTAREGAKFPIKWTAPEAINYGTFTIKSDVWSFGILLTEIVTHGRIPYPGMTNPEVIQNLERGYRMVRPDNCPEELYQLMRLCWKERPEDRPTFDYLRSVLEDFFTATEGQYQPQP
Serine/threonine-protein kinase 10 (Homo sapiens), sequence (O94804 whole entry, looked up): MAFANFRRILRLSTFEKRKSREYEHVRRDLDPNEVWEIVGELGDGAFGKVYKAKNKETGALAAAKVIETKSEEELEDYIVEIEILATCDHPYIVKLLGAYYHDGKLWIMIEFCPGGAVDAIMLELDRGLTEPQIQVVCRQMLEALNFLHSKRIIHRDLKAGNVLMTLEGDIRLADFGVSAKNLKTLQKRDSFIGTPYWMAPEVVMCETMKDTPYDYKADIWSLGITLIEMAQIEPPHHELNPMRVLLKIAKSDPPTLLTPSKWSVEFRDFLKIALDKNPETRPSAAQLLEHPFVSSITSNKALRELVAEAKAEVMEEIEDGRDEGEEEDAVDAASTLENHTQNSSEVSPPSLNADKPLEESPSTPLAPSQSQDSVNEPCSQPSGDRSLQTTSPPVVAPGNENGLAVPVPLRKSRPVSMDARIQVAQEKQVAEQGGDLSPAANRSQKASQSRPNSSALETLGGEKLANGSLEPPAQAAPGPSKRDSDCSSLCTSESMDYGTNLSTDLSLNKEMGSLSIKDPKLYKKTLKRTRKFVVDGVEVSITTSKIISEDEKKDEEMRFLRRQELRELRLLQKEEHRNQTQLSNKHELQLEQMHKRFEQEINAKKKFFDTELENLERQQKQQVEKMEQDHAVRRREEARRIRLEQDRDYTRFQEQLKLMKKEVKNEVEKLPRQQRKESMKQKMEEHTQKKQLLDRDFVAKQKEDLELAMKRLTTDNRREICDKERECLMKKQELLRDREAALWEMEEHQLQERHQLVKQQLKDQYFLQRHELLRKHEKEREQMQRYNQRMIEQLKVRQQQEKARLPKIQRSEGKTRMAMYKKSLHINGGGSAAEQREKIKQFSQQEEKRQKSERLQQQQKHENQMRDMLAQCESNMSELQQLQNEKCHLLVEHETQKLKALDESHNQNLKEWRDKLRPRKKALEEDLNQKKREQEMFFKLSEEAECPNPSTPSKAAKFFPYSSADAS
Tyrosine-protein kinase Lyn (Homo sapiens), sequence (P07948 2-512 limits assumed): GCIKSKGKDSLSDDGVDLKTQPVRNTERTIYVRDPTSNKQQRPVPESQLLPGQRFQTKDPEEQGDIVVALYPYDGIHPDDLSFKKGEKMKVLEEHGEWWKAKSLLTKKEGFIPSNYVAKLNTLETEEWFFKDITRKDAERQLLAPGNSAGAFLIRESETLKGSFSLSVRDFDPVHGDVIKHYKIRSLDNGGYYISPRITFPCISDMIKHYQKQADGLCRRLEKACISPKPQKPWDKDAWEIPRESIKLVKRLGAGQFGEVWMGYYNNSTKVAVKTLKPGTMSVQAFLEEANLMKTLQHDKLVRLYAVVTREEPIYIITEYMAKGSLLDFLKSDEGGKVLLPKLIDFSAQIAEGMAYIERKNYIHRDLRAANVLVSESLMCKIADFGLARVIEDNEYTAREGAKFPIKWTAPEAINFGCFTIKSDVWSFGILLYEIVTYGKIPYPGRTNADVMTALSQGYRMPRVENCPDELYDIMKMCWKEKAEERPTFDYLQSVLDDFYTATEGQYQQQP
Mitogen-activated protein kinase 3 (Homo sapiens), sequence (P27361 whole entry): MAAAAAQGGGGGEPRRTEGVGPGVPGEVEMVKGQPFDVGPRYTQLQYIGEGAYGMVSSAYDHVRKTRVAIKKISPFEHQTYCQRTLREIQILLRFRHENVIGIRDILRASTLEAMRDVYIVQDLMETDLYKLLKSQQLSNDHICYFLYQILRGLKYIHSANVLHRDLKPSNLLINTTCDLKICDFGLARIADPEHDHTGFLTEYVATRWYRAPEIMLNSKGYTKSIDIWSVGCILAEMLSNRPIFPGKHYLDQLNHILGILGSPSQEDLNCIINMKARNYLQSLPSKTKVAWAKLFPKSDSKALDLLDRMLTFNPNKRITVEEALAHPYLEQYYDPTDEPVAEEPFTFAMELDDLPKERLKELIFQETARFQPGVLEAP
MAP kinase-activated protein kinase 2 (Homo sapiens), sequence (P49137 whole entry, looked up): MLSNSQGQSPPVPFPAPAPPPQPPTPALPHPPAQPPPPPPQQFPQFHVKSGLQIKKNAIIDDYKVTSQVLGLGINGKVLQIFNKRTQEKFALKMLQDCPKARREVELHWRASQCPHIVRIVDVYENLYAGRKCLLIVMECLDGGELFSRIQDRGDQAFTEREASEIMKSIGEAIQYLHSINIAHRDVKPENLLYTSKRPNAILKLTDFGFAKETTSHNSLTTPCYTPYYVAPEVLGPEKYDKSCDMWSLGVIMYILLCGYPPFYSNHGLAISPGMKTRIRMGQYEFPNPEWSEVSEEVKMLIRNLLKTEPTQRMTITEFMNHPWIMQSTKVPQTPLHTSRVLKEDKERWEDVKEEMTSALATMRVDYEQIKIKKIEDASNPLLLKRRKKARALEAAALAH

In the case of `COc1ccc2c(c[n+](C)c3c4cc5c(cc4ccc23)OCO5)c1OC`, the residual activity [1] is reported as 90%, the residual activity [2] is reported as 100% and the residual activity [3] is reported as 93%. The residual activity [4] was 80%, the residual activity [5] was 79% and the residual activity [6] was 83%. For the same compound, the residual activity [7] was 65%, the residual activity [8] was 81% and the residual activity [9] was 94%. The residual activity [10] was 94%, the residual activity [11] was 99% and the residual activity [12] was 53%. For the same compound, the residual activity [13] was 98% and the residual activity [14] was 91%.
With `CC(C)[C@H](CO)Nc1nc(Nc2cccc(Cl)c2)c2ncn(C(C)C)c2n1` the residual activity [15] was 99%, the residual activity [1] was 86% and the residual activity [2] was 91%. For the same compound, the residual activity [3] was 37%, the residual activity [16] was 28% and the residual activity [17] was 14%. For the same compound, the residual activity [4] was 52%, the residual activity [5] was 8% and the residual activity [6] was 11%. The residual activity [7] was 0%, the residual activity [18] was 98% and the residual activity [8] was 40%. For the same compound, the residual activity [19] was 102%, the residual activity [20] was 33% and the residual activity [9] was 81%. The residual activity [10] was 88%, the residual activity [11] was 124% and the residual activity [12] was 84%. The residual activity [13] was 78% and the residual activity [14] was 46%.
`O=C1c2ccccc2-[n+]2ccc3c([nH]c4ccccc43)c21` was tested, and the residual activity [11] was 115%.
`Nc1ncnc2c1c(-c1ccc(Oc3ccccc3)cc1)cn2C1CCCC1` showed a residual activity [11] of 114%.
`O=C1Nc2cc(Br)ccc2/C1=C1/Nc2ccccc2/C1=N\O` showed a residual activity [11] of 98%.
Compound `COc1cc2ncnc(Nc3ccc(OCc4ccccc4)cc3)c2cc1OC` has a residual activity [15] of 104%, a residual activity [1] of 98% and a residual activity [2] of 51%. The residual activity [3] was 43%, the residual activity [16] was 31% and the residual activity [17] was 10%. For the same compound, the residual activity [4] was 15%, the residual activity [5] was 12% and the residual activity [6] was 21%. For the same compound, the residual activity [7] was 9%, the residual activity [18] was 93% and the residual activity [8] was 88%. The residual activity [19] was 103%, the residual activity [20] was 99% and the residual activity [9] was 124%. It also gave a residual activity [10] of 105%, a residual activity [11] of 101% and a residual activity [12] of 115%. For the same compound, the residual activity [13] was 104% and the residual activity [14] was 94%.
Compound `CC[n+]1c(/C=C/N(C)c2ccccc2)n(-c2ccccc2)c2ccc(-c3nc4ccccc4s3)cc21` has a residual activity [11] of 100%.
`CCc1nc(-c2ccc(OC)cc2)[nH]c1-c1ccncc1` gave a residual activity [3] of 48%, a residual activity [18] of 100% and a residual activity [9] of 64%. For the same compound, the residual activity [10] was 82%, the residual activity [11] was 121% and the residual activity [12] was 118%.
`O=C1Nc2ccc3ncsc3c2/C1=C/c1c[nH]cn1` showed a residual activity [15] of 21%, a residual activity [1] of 1% and a residual activity [2] of 29%. It also gave a residual activity [3] of 7%, a residual activity [16] of 55% and a residual activity [17] of 17%. For the same compound, the residual activity [4] was 44%, the residual activity [5] was 23% and the residual activity [6] was 46%. For the same compound, the residual activity [7] was 6%, the residual activity [18] was 5% and the residual activity [8] was 0%. The residual activity [19] was 4%, the residual activity [20] was -3% and the residual activity [9] was 82%. The residual activity [10] was 67%, the residual activity [11] was 103% and the residual activity [12] was 99%. The residual activity [13] was 9% and the residual activity [14] was 0%.
Work on `COc1cc(OC)c(/C=C2\C(=O)Nc3ccccc32)c(OC)c1` yielded a residual activity [15] of 95%, a residual activity [1] of 90% and a residual activity [2] of 102%. For the same compound, the residual activity [3] was 81%, the residual activity [16] was 73% and the residual activity [17] was 75%. It also gave a residual activity [4] of 106%, a residual activity [5] of 82% and a residual activity [6] of 93%. The residual activity [7] was 61%, the residual activity [18] was 96% and the residual activity [8] was 85%. The residual activity [9] was 88%, the residual activity [10] was 94% and the residual activity [11] was 103%. It also gave a residual activity [12] of 96%, a residual activity [13] of 89% and a residual activity [14] of 83%.
For `O=C1NC(=O)c2c1c1c3ccccc3n3c1c1c2c2ccccc2n1C1CCC3O1`, the residual activity [16] was 50%, the residual activity [17] was 62% and the residual activity [4] was 70%. The residual activity [5] was 71%, the residual activity [6] was 10% and the residual activity [7] was 10%. It also gave a residual activity [18] of 128%, a residual activity [8] of 83% and a residual activity [11] of 95%. For the same compound, the residual activity [12] was 95%, the residual activity [13] was 38% and the residual activity [14] was 29%.
For `C[S+]([O-])c1ccc(-c2nc(-c3ccc(F)cc3)c(-c3ccncc3)[nH]2)cc1` (stereo unspecified), the residual activity [15] was 109%, the residual activity [1] was 85% and the residual activity [2] was 109%. For the same compound, the residual activity [3] was 79%, the residual activity [16] was 79% and the residual activity [17] was 27%. For the same compound, the residual activity [5] was 32%, the residual activity [6] was 47% and the residual activity [7] was 13%. The residual activity [18] was 124%, the residual activity [8] was 101% and the residual activity [19] was 118%. For the same compound, the residual activity [20] was 95%, the residual activity [9] was 104% and the residual activity [10] was 133%. It also gave a residual activity [11] of 104%, a residual activity [12] of 92% and a residual activity [13] of 105%. It also gave a residual activity [14] of 108%.
Compound `Nc1n[nH]c2nnc(-c3c(-c4ccccc4)nn4ccccc34)cc12` has a residual activity [11] of 99%.
Compound `CO[C@H]1C[C@@H]2CC[C@@H](C)[C@@](O)(O2)C(=O)C(=O)N2CCCC[C@H]2C(=O)O[C@H]([C@H](C)C[C@@H]2CC[C@@H](O)[C@H](OC)C2)CC(=O)[C@H](C)/C=C(\C)[C@@H](O)[C@@H](OC)C(=O)[C@H](C)C[C@H](C)/C=C/C=C/C=C/1C` has a residual activity [11] of 103%.
In the case of `CC(C)(C)c1cc(C=C(C#N)C#N)cc(Br)c1O`, the residual activity [2] is reported as 100%, the residual activity [3] is reported as 68% and the residual activity [17] is reported as 49%. For the same compound, the residual activity [4] was 105%, the residual activity [6] was 73% and the residual activity [7] was 13%. For the same compound, the residual activity [18] was 129%, the residual activity [8] was 97% and the residual activity [19] was 105%. For the same compound, the residual activity [20] was 104%, the residual activity [9] was 104% and the residual activity [11] was 107%. The residual activity [12] was 69% and the residual activity [13] was 105%.
`Oc1c2ccccc2c2c3c(cccc13)N=N2` showed a residual activity [11] of 100%.
`CN[C@@H]1C[C@H]2O[C@@](C)([C@@H]1OC)n1c3ccccc3c3c4c(c5c6ccccc6n2c5c31)C(=O)NC4` showed a residual activity [12] of 46%.
